These results are taken from PubChem BioAssay.

Results with a measured potency or affinity are listed apart. Activity calls are given as the source filed them.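 Rule for the calls: active = a dose-response fit showing signal loss, with half-maximal concentration no higher than twice the top tested dose; inconclusive = flat fit between 30% and 70% signal loss, or poor fit; inactive = the rest.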

The nature of the assay: viability loss in HepG2 hepatoma cells – cell-based, cherry-picks, set 2, cytotoxicity control, dose response (AID 687002). Particulars: ATP luminescence (CellTiter-Glo), 48 h; series mostly up to 26 µM. Background: In ATP-based viability assays light output follows the ATP content of the culture.
In the case of `COc1ccc(-c2cnc3c(c2)C(=O)N([C@@H](C)CO)C[C@H](C)[C@@H](CN(C)S(C)(=O)=O)O3)cc1`, the outcome was inactive.

As for `C[C@H]1CN([C@@H](C)CO)C(=O)c2cc(NC(=O)CCN3CCOCC3)ccc2O[C@@H]1CN(C)Cc1ccc(C(=O)O)cc1`, the molecule was called inactive.

As for `Cc1cccc(C)c1NC(=O)C(CCc1ccccc1)N1CCN(C)CC1` (centres undefined), the result was inactive.

For `O=C(NC1CCCC1)N1CCCCN2[C@H](CO)[C@@H](c3ccc(-c4cncnc4)cc3)[C@H]2C1`, the molecule was called inactive.

As to `CO[C@@H]1CN(C)C(=O)c2ccc(NC(=O)Nc3ccccc3)cc2OC[C@H](C)N(C(C)=O)C[C@H]1C`, the molecule was called inactive.

For the molecule `CCc1ccc(NC(=O)C2NC(=O)CC2c2ccccc2)cc1` (centres undefined), the molecule was classed as inactive.

In the case of `C[C@@H]1CN([C@@H](C)CO)C(=O)c2cccc(NC(=O)Nc3ccccc3)c2O[C@H]1CN(C)S(=O)(=O)c1cn(C)cn1`, the call was inactive.

Turning to `COCC(=O)NC[C@H]1N[C@H](CO)[C@@H]1c1ccc(C2=CCCC2)cc1`, the result was inactive.

`CO[C@H]1CN(C)C(=O)c2cc(NC(C)=O)ccc2OC[C@H](C)N(Cc2cccc(F)c2)C[C@@H]1C`: the molecule was classed as inactive.

As to `C[C@@H]1CN([C@@H](C)CO)S(=O)(=O)c2ccc(C#C[C@@H](C)O)cc2O[C@@H]1CN(C)C(=O)C1CCCCC1`, the molecule was called inactive.

Turning to `CCCN1C[C@H](C)[C@@H](OC)CN(C)C(=O)c2cc(NC(=O)c3cccc(F)c3)ccc2OC[C@H]1C`, the molecule was called inactive.

For `C[C@@H]1CCCCO[C@H](CN(C)C(=O)c2ccncc2)[C@H](C)CN([C@H](C)CO)C(=O)c2cc(NC(=O)CCC(F)(F)F)ccc2O1`, the result was inactive.

With `C[C@H](CO)N1C[C@H](C)[C@@H](CN(C)S(C)(=O)=O)Oc2cc(C#Cc3ccccc3)ccc2S1(=O)=O`, the result was inactive.

Consider `CC(C)NC(=O)Nc1ccc2c(c1)C(=O)N([C@@H](C)CO)C[C@@H](C)[C@H](CN(C)Cc1ccncc1)OCCCC[C@@H](C)O2`, for which the molecule was called inactive.

Consider `Cc1noc(C)c1S(=O)(=O)Nc1ccc2c(c1)CC(=O)N([C@@H](C)CO)C[C@H](C)[C@@H](CN(C)S(=O)(=O)c1cn(C)cn1)O2`, for which the molecule was called inactive.

Turning to `O=C(C[C@@H]1CC[C@H]2[C@@H](COC[C@@H](O)CN2Cc2ccc(Cl)cc2)O1)NCc1cccc(F)c1`, the call was inactive.

On to `COc1ccc(NC(=O)Nc2ccc3c(c2)C(=O)N([C@@H](C)CO)C[C@@H](C)[C@H](CN(C)C(=O)Cc2ccccc2)OCCCC[C@H](C)O3)cc1`, for which the result was inactive.

On to `C[C@@H]1CN([C@H](C)CO)C(=O)Cc2cc(NC(=O)Nc3cccc4ccccc34)ccc2O[C@@H]1CN(C)Cc1ccc(C(=O)O)cc1`, for which the call was inactive.

In the case of `CC=Cc1ccc2n(c1=O)C[C@H]1[C@H](CO)[C@@H](C(=O)NCc3ccc4c(c3)OCO4)[C@@H]2N1C(=O)C1CC1` (mixture of isomers), the result was inactive.

For the molecule `Cc1cccc(C)c1NC(=O)C(C)N1CCCCC1` (centres undefined), the molecule was classed as inactive.

For the molecule `COCC(=O)N1[C@H](C#N)[C@H](c2ccc(C#Cc3ccccc3F)cc2)[C@H]1CO`, the call was inactive.

Regarding `CCC(=O)N(C)C[C@H]1Oc2cc(C#CC(C)(C)O)ccc2S(=O)(=O)N([C@H](C)CO)C[C@@H]1C`, the result was inactive.

Regarding `CCCNC(=O)N1C[C@@H]2[C@H](c3ccccc31)[C@H](CO)N2Cc1ccc(OC)cc1`, the call was inactive.

On to `C[C@@H]1CN([C@@H](C)CO)C(=O)c2cc(NS(=O)(=O)c3ccc(F)cc3)ccc2O[C@@H](C)CCCCO[C@@H]1CN(C)Cc1ccc2c(c1)OCO2`, for which the result was inactive.

On to `C[C@H](CO)N1C[C@H](C)[C@@H](CN(C)C(=O)c2cccc(F)c2)Oc2cc(-c3cncnc3)ccc2S1(=O)=O`, for which the molecule was classed as inactive.

As for `CO[C@H]1CN(C)C(=O)c2cc(NS(=O)(=O)c3ccc(C)cc3)ccc2OC[C@H](C)N(C)C[C@H]1C`, the molecule was called inactive.

Regarding `COc1ccc(NC(=O)Nc2ccc3c(c2)C(=O)N([C@H](C)CO)C[C@@H](C)[C@@H](CN(C)C(=O)CCC(F)(F)F)OCCCC[C@H](C)O3)cc1`, the result was inactive.

As for `C=CCNC(=O)CN(c1ccc(F)cc1)S(=O)(=O)c1ccc(OC)cc1`, the molecule was classed as inactive.

Consider `COc1ccc(-n2ncc3c(SCC(=O)OC(C)C)ncnc32)cc1`, for which the call was inactive.

Consider `COCC(=O)N1C[C@H](C)[C@H](OC)CN(C)C(=O)c2ccc(NC(=O)NC(C)C)cc2OC[C@@H]1C`, for which the call was inactive.

As to `COc1ccc(S(=O)(=O)N[C@@H]2C=C[C@@H](CC(=O)N3CCC(Cc4ccccc4)CC3)O[C@H]2CO)cc1`, the result was inactive.

Regarding `C/C=C/c1cnc2c(c1)C(=O)N([C@@H](C)CO)C[C@@H](C)[C@@H](CN(C)C(=O)C1CCCCC1)O2`, the molecule was classed as inactive.

Consider `CCC(C(=O)Nc1c(C)cc(C)cc1C)N1CCCCCC1` (centres undefined), for which the result was inactive.

For the molecule `C[C@H]1CN([C@@H](C)CO)C(=O)Cc2cc(NC(=O)Nc3ccccc3)ccc2O[C@@H]1CN(C)C(=O)Nc1ccc2c(c1)OCO2`, the call was inactive.

On to `Cc1ccc(S(=O)(=O)Nc2ccc3c(c2)C(=O)N([C@@H](C)CO)C[C@@H](C)[C@@H](CN(C)S(=O)(=O)c2ccc(Cl)cc2)OCCCC[C@H](C)O3)cc1`, for which the result was inactive.

Take `CNC(=O)C[C@H]1CC[C@H]2[C@H](COc3ccc(NC(=O)Nc4ccccc4)cc3C(=O)N2C)O1`: the call was inactive.

Turning to `O=C(Nc1cccc(F)c1)N[C@H]1CC[C@@H](CCNS(=O)(=O)c2cccc(Cl)c2)O[C@@H]1CO`, the result was inactive.

In the case of `COc1ccc(S(=O)(=O)Nc2ccc3c(c2)C(=O)N([C@H](C)CO)C[C@@H](C)[C@@H](CN(C)C(=O)Nc2ccccc2)O3)cc1`, the outcome was inactive.

Consider `C[C@@H]1CN([C@H](C)CO)C(=O)c2cccc(NC(=O)C3CC3)c2O[C@H]1CN(C)Cc1ccc(C(=O)O)cc1`, for which the molecule was called inactive.
